PubChem BioAssay (NCATS)
Records with an inconclusive call do not appear. Activity calls are given as the source filed them. Calls come from the whole dose curve; as a rule, active = well fitted curve in the direction sought with a large enough effect; inconclusive = small, poorly fitted or top-dose-only effect, or another doubt; inactive = no such curve, though single readings can be large; an effect the other way counts as inactive or inconclusive.

Assays:
[1] = Quantitative High-Throughput drug screen in 47 multiple myeloma cell lines against the NCATS MIPE library collection: JIM3_ECACC cell viability assay (AID 1918963; note: nearly all actives have a fitted effect of over 35% in size); conditions: JIM3 myeloma viability, CellTiter-Glo ATP, 48 h; series mostly up to 45.8 µM
Summary of the method: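 Myeloma cells (500 per well) were exposed to MIPE 4.0 compounds by pin transfer and incubated 48 hours at 37C, 5% CO2. Viability was read as ATP by CellTiter-Glo luminescence, normalised to DMSO (100%) and media-only (0%) wells.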

[2] = Quantitative High-Throughput drug screen in 47 multiple myeloma cell lines against the NCATS MIPE library collection: KMS27_JCRB cell viability assay (AID 1918970); conditions: KMS27 myeloma cells, CellTiter-Glo ATP viability, 48 h; series mostly up to 45.8 µM; note: nearly all actives have a fitted effect of over 30% in size
Summary of the method: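 KMS27_JCRB myeloma cells, 500 per well, exposed 48 h at 37 C, 5% CO2 to MIPE 4.0 compounds. Viability from ATP by CellTiter-Glo luminescence, normalized to DMSO (100%) and medium-only (0%) wells.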

[3] = Quantitative High-Throughput drug screen in 47 multiple myeloma cell lines against the NCATS MIPE library collection: JIM1_ECACC cell viability assay (AID 1918964); conditions: JIM1 myeloma viability, CellTiter-Glo ATP luminescence, 48 h; series mostly up to 45.8 µM
Summary of the method: (§1)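 qHTS of the MIPE 4.0 collection: 500 myeloma cells/well, 48 h drug exposure at 37C in 5% CO2, then CellTiter-Glo for 5 min at room temperature before luminescence reading.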

[4] = Quantitative High-Throughput drug screen in 47 multiple myeloma cell lines against the NCATS MIPE library collection: INA6_PLB cell viability assay (AID 1918965; note: nearly all actives have a fitted effect of over 55% in size); conditions: INA6 myeloma viability, CellTiter-Glo ATP luminescence, 48 h; series mostly up to 45.8 µM
Summary of the method: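 CellTiter-Glo ATP luminescence gave viability after 48 h compound treatment at 37C of 500 multiple myeloma cells per well. Normalisation used DMSO-only wells as 100% and media-only wells as 0% viability; primary qHTS of approved and investigational drugs.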

[5] = Quantitative High-Throughput drug screen in 47 multiple myeloma cell lines against the NCATS MIPE library collection: JJN3_DSMZ cell viability assay (AID 1918966; note: nearly all actives have a fitted effect of over 50% in size); conditions: JJN3 myeloma cells viability, CellTiter-Glo ATP, 48 h; series mostly up to 45.8 µM
Summary of the method: as §1

[6] = Quantitative High-Throughput drug screen in 47 multiple myeloma cell lines against the NCATS MIPE library collection: H1112_PLB cell viability assay (AID 1918967; note: nearly all actives have a fitted effect of over 30% in size); conditions: H1112 myeloma cells viability, ATP luminescence, 48 h; series mostly up to 45.8 µM
Summary of the method: as §1

[7] = Quantitative High-Throughput drug screen in 47 multiple myeloma cell lines against the NCATS MIPE library collection: Karpas25_ECACC cell viability assay (AID 1918968; note: nearly all actives have a fitted effect of over 35% in size); conditions: Karpas25 myeloma viability, CellTiter-Glo ATP, 48 h; series mostly up to 45.8 µM
Summary of the method: as §1
Potency is the fitted concentration of half-maximal effect.

Question: For `OC[C@H]1O[C@@H](Oc2cc(O)cc(C=Cc3ccc(O)cc3)c2)[C@H](O)[C@@H](O)[C@H]1O`, which Potency [1] is on record?
Answer: The Potency was “inactive”.

Question: And the Potency [2]?
Answer: Its Potency is “inactive”.

Question: Which Potency [3] does the source give for `COc1ccc(Cc2nccc3cc(OC)c(OC)cc23)cc1OC` here?
Answer: The Potency was 16.6 µM (active).

Question: And the Potency [4]?
Answer: The Potency was 20.9 µM (active).

Question: What about the Potency [5] of the same compound?
Answer: Its Potency is 16.6 µM (active).

Question: For `COC(=O)C1=CO[C@@H](O)[C@@H]2C(CO)=CC[C@@H]12`, which Potency [1] is on record?
Answer: Its Potency is 23.5 µM (active).

Question: What about the Potency [5] of the same compound?
Answer: Its Potency is 11.8 µM (active).

Question: And the Potency [6]?
Answer: The Potency was “inactive”.

Question: With `COc1ccc(-c2coc3cc(O)cc(O)c3c2=O)cc1` as the compound, how does the Potency [1] read?
Answer: Its Potency is “inactive”.

Question: What about the Potency [5] of the same compound?
Answer: The Potency was “inactive”.

Question: And the Potency [7]?
Answer: Its Potency is “inactive”.

Question: For `CC(C)(C)NC(=O)Nc1cccc(Nc2ncc(F)c(NC(C)(C)CO)n2)c1`, which Potency [1] is on record?
Answer: Its Potency is 13.2 µM (active).

Question: What about the Potency [4] of the same compound?
Answer: Its Potency is 18.7 µM (active).

Question: And the Potency [6]?
Answer: Its Potency is “inactive”.

Question: For `CCN(CC)CCOc1ccc(C(=C(Cl)c2ccccc2)c2ccccc2)cc1`, which Potency [1] is on record?
Answer: The Potency was “inactive”.

Question: What about the Potency [4] of the same compound?
Answer: Its Potency is “inactive”.

Question: What about the Potency [7] of the same compound?
Answer: Its Potency is “inactive”.

Question: With `O=C1Nc2ccc(Cl)cc2C(C#CC2CC2)(C(F)(F)F)O1` (stereo unspecified) as the compound, how does the Potency [4] read?
Answer: Its Potency is 20.9 µM (active).

Question: What about the Potency [6] of the same compound?
Answer: The Potency was 23.5 µM (active).

Question: And the Potency [7]?
Answer: The Potency was 20.9 µM (active).

Question: With `C[C@]12CC[C@@H]3c4ccc(O)cc4CC[C@H]3[C@H]1C[C@@H](O)[C@H]2O` as the compound, how does the Potency [1] read?
Answer: The Potency was “inactive”.

Question: What about the Potency [6] of the same compound?
Answer: Its Potency is “inactive”.

Question: With `CCCCCNC(=O)N1CCC(CN(Cc2ccc(Cl)cc2)Cc2ccc([N+](=O)[O-])s2)C1` (stereo unspecified) as the compound, how does the Potency [5] read?
Answer: The Potency was 23.5 µM (active).

Question: And the Potency [7]?
Answer: The Potency was 20.9 µM (active).

Question: And the Potency [2]?
Answer: The Potency was 20.9 µM (active).

Question: Which Potency [4] does the source give for `NC(=O)c1cnc(-c2ccc(C3(N)CCC3)cc2)c(-c2ccccc2)c1` here?
Answer: Its Potency is 10.5 µM (active).

Question: And the Potency [6]?
Answer: Its Potency is 4.18 µM (active).

Question: And the Potency [7]?
Answer: The Potency was 13.2 µM (active).

Question: Which results are given for `CC=CCC=CCCC(=O)[C@H]1O[C@@H]1C(N)=O`?
Answer: Potency [3]: 11.8 µM (active); Potency [4]: 18.7 µM (active); Potency [5]: 16.6 µM (active)
